The values that follow come from PubChem BioAssay AID2283109 (EPA ToxCast).

In general, AC50 refers to the concentration at which the activity in the assay is half-maximal.

Structures are written as SMILES. Calls of active or inactive are those of the source. How the source made its calls: active means hit-call score of the fitted dose curve at least 0.9, where 1 is the maximum; inactive means score below 0.9.

human CYP3A5, CYP3A5 (gene 1577), sequence (P20815 whole entry, looked up): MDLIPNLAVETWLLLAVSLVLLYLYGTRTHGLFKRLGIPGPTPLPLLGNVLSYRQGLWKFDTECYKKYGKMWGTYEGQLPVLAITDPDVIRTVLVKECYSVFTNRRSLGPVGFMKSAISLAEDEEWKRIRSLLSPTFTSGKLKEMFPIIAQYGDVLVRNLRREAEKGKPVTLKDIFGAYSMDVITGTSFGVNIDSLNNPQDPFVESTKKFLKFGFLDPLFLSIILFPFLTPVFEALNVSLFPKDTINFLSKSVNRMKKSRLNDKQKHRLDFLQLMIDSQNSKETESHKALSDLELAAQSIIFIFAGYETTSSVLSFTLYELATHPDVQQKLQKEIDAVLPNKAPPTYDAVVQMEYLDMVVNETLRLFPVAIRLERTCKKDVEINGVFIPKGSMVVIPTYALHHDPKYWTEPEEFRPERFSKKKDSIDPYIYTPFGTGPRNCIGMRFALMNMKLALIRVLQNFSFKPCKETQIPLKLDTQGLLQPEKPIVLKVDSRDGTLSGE

This test concerns the target human CYP3A5, CYP3A5 (gene 1577) (UniProt P20815). Briefly: NVS_ADME_hCYP3A5: NovaScreen (NVS) CYP450-related Enzyme Activity (ADME) Assay for human CYP3A5. The protocol:
NVS_ADME_hCYP3A5 is a biochemical, single-readout assay that uses extracted gene-proteins in a cell-free assay. Measurements were taken 0.5 hour after chemical dosing in a 96-well plate.NVS_ADME_hCYP3A5 is one of one assay component(s) measured or calculated from the NVS_ADME_hCYP3A5 assay. It is designed to make measurements of enzyme activity, a form of enzyme reporter, as detected with fluorescence intensity signals by Fluorescence technology.Data from the assay component NVS_ADME_hCYP3A5 was analyzed into 1 assay endpoint. This assay endpoint, NVS_ADME_hCYP3A5, was analyzed in the positive analysis fitting direction relative to Acetonitrile as the negative control and baseline of activity. Using a type of enzyme reporter, loss-of-signal activity can be used to understand changes in the enzymatic activity as they relate to the gene CYP3A5. Furthermore, this assay endpoint can be referred to as a primary readout, because this assay has produced multiple assay endpoints where this one serves a enzymatic activity function. To generalize the intended target to other relatable targets, this assay endpoint is annotated to the cyp intended target family, where the subfamily is xenobiotic metabolism.
Binding assays used specific radioligands (tritiated, iodinated) with non-radioactive competitive displacement ligands in agonist or antagonist protocols (as indicated) and various reference compounds and inhibitors to titrate specific binding to receptors and transporters. Most enzyme assays (CYPs, kinases, phosphatases, proteases, HDACs) used recombinant protein and specific substrates (fluorescence mostly, some colorimetric and radioactive) and inhibitors, followed by a biochemical separation of substrate and product. All assays for the biochemical HTS were initially run in duplicate at a single concentration (10 uM for CYP450 assays and 25 uM for all others). […]
In the case of `COP(=S)(OC)Oc1ccc(Sc2ccc(OP(=S)(OC)OC)cc2)cc1`, the concentration at half-maximal activity (AC50) was 13.5 µM (active).
The same measure, in the same setting: in the case of `Clc1ccc(C2(Cn3cncn3)CC(Br)CO2)c(Cl)c1` (stereo not drawn) it was 0.557 µM (active).
As to `COC(=O)Nc1cccc(OC(=O)Nc2cccc(C)c2)c1`, the result was inactive.
